Bioassay records from PubChem.
Shown are actives, neighbours in structure and some others; about 3.3% of the full set was active somewhere.
Calb FLC: C. albicans growth inhibition with fluconazole, primary screen, CaCi-2 strain, Alamar Blue fluorescence. C. albicans CaCi-2 (fluconazole-resistant clinical isolate) + fluconazole, 48 h. growth inhibition, % (test concentration not listed). 300,000 tested, 0.57% active;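 active = growth inhibition above about 58% in most replicates, limit read from the data, passing the limit was not always enough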;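 note: all wells also contain fluconazole at 8 µg/ml as a sub-toxic cotreatment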
Efflux pump inh: inhibitors of Candida efflux pumps in yeast, primary screen, S. cerevisiae, Nile Red, multiplex; S. cerevisiae Candida pump triplex; inhibition, % at 10 µM; 330,000 tested, 0.44% active; AID 485275, 2010;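 active = plate passing quality check with inhibition over a set limit, or well fluorescence over plate mean plus 4 SD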;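 note: Nile Red retained in pooled yeast measured as flow cytometry median fluorescence; higher means more Nile Red kept so more efflux inhibition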
H9c2 protect: cardioprotection against H2O2-induced cell death, primary screen, uHTS, H9c2 cells, ATPLite luminescence. H9c2 cardiomyocytes, H2O2 injury protection, 2 h. 360,000 tested, 0.63% active. protection from H2O2 cell death, % at 20 µM;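 active = compounds giving at least 50% protection of heart cells from peroxide-induced death in the single-dose screen, raw or plate-pattern-corrected value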
Cl transport mod: KCC2 cotransporter modulators, thallium flux, primary screen, cell-based, HEK293 KCC2, FluoZin-2 fluorescence, MLSMR. Solute carrier family 12 member 5 (Homo sapiens), Q9H2X9. KCC2 cells, thallium flux FluoZin-2 fluorescence. B-score of Tl+ flux slope (higher = more flux/activation; lower = inhibition) at 10 µM. 190,000 tested, 2.2% active;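 active = thallium flux slope and its plate-corrected score both differing from the plate sample mean at a set confidence after two filtering rounds, in either direction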;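 note: slope of fluorescence scaled to starting intensity during 10 to 20 s after thallium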
PHOSPHO1 block: PubChem AID 1565 | recombinant PHOSPHO1, absorbance phosphatase assay | inhibition, % at 13.3 µM | 290,000 tested, 1.1% active; in the data active = inhibition above about 60%
Each line names hits and unclear results; the compound was inactive in the other large screens.

CCOC(=O)c1cnc(Nc2nc3ccccc3o2)nc1CN1CCN(C)CC1	H9c2 protect 60 (no result: Calb FLC, Efflux pump inh)
CCCC(=O)NC(c1ccco1)c1cc([N+](=O)[O-])c2cccnc2c1O (centres undefined)	Calb FLC 109.0, H9c2 protect 55.0
CC1CC(C)CN(S(=O)(=O)c2ccc(C(=O)Nc3sccc3C(N)=O)cc2)C1 (centres undefined)	none
COc1ccc(C2/C=C\CN(S(=O)(=O)c3cccc4cccnc34)CC(=O)N2Cc2ccc(F)cc2)cc1 (centres undefined)	H9c2 protect 50 (no result: Efflux pump inh)
O=C(NCc1cccs1)Nc1cccs1	PHOSPHO1 block 68.4
Cc1sc2nc(CSCC(=O)Nc3ccc(C(F)(F)F)cc3)[nH]c(=O)c2c1C	none (no result: Calb FLC, Cl transport mod, PHOSPHO1 block)
Fc1ccccc1NC(=S)N/N=C/c1ccccc1Br	Cl transport mod 6.21
COc1ccc(C(=O)NCCS(=O)(=O)N2CCCC2)cc1	none (no result: Cl transport mod, PHOSPHO1 block)
Cc1ccc(C(=O)NC2CCCC2)cc1S(=O)(=O)N1CCCCC1	none (no result: Cl transport mod)
C=CCCC(=O)Nc1nc(C)c(-c2csc(Nc3cc(Cl)ccc3OC)n2)s1	PHOSPHO1 block 98.7
COc1cccc(OCc2ccc(Cn3nc(NC(=O)NCCc4ccc(OC)c(OC)c4)c4ccccc43)cc2)c1	none (no result: Calb FLC, Efflux pump inh, Cl transport mod, PHOSPHO1 block)
Fc1ccc(/C=N/NC(=S)Nc2cccnc2)cc1F	none
CCN(CC)c1ccc(NC(=O)c2ccco2)cc1	PHOSPHO1 block 61.1
COC(=O)Nc1ccc2c(c1)N(C(=O)CCN1CCN3CCCC3C1)c1ccccc1CC2 (centres undefined)	none
COc1ccc(C(=O)c2ccc(OC)c3cccc(O)c23)cc1OC	PHOSPHO1 block 82.7 (no result: Cl transport mod)
NNC(=S)Nc1ccccc1Cl	none
Cc1ccc(-n2cc(-c3ccccc3)c3c(N4CCOCC4)ncnc32)cc1	H9c2 protect 57.0 (no result: Efflux pump inh)
Cc1ccc(N(CC(=O)N2CCN(c3ccc(F)cc3)CC2)S(=O)(=O)c2c(C)noc2C)cc1	none (no result: Cl transport mod)
CS(=O)(=O)N(CCCC(=O)N1CCCCCC1)c1cccc(Cl)c1	none (no result: Cl transport mod)
COc1cc(OC)cc(C(=O)NCC(=O)NC(C)c2ccccc2)c1 (centres undefined)	none (no result: Cl transport mod)
O=C(OCCN=C1NS(=O)(=O)c2ccccc21)c1ccccc1F	none (no result: Cl transport mod)
COc1cccc(-c2nc(=S)c3c(o2)CCCC3)c1	PHOSPHO1 block 61
Cc1cc(Cl)ccc1OCCCC(=O)NNC(=O)c1ccccc1O	H9c2 protect 55.4 (no result: Cl transport mod, PHOSPHO1 block)
CC(C(=O)N1CCCC1)N1CCN(S(=O)(=O)c2ccccc2)CC1 (centres undefined)	none (no result: Calb FLC, Cl transport mod, PHOSPHO1 block)
Cc1nc(SC2CCOC2=O)c2c(C)c(C)sc2n1 (centres undefined)	Cl transport mod 7.1
Cc1ccc(-n2c(C)n[nH]c2=S)cc1	none
CCn1ccnc1CN(C)Cc1nc(-c2cccc(Cl)c2)no1	none (no result: Cl transport mod)
CCOC(=O)C1=C(COC(=O)CCOc2ccccc2)NC(=O)NC1C (centres undefined)	none (no result: Calb FLC, Cl transport mod, PHOSPHO1 block)
O=C(NC(=S)NNC(=O)c1ccccc1[N+](=O)[O-])c1ccccc1	none
COc1ccc(CCNC(=O)COc2ccc(S(=O)(=O)NC3CCCCC3)cc2Cl)cc1	PHOSPHO1 block 63.3 (no result: Cl transport mod)
CS(=O)(=O)Nc1ccc(-c2ccc3nccn3c2)cc1	H9c2 protect 52 (no result: Calb FLC, Efflux pump inh, Cl transport mod, PHOSPHO1 block)
Cc1ccccc1NC(=S)NC1CCCC1	none (no result: Cl transport mod, PHOSPHO1 block)
CC1CN(C(c2ccco2)c2sc3ncnn3c2O)CC(C)O1 (centres undefined)	PHOSPHO1 block 100.2
O=C(Nc1cc([N+](=O)[O-])c2[nH]c(=O)c3ccccc3c2c1)C(F)(F)F	none (no result: Calb FLC, Efflux pump inh, Cl transport mod, PHOSPHO1 block)
O=C(CN1CCOCC1)Nc1ccc([N+](=O)[O-])cc1	none (no result: Cl transport mod, PHOSPHO1 block)
CC(Oc1ccc(Br)cc1)c1nc2c3ccccc3nc(=S)n2[nH]1 (centres undefined)	Cl transport mod 26
COC(=O)C(Nc1ccccc1Cl)(c1cc(C)c(O)c(C)c1)C(F)(F)F (centres undefined)	none
COC(=O)c1sc(NC(=S)NC(=O)c2ccccc2Cl)nc1C	Cl transport mod 50
O=C(c1cc2cc(Br)ccc2o1)N1CCN(c2ccccc2)CC1	none (no result: Cl transport mod)
COc1cccc(Nc2nc3ccccc3n3cnnc23)c1	H9c2 protect 86
COc1ccccc1OCCn1cc(/C=N/NC(=O)c2ccncc2)c2ccccc21	PHOSPHO1 block 60
Cc1cc(S(=O)(=O)Nc2cccc(Cl)c2)c(C)s1	none
CCN(CC)c1ccc(NC(=O)c2ccco2)c(C)c1	none
O=c1c2nccnc2[nH]c(=S)n1Cc1ccccc1	none
O=Cc1ccc(OCc2cccc(C(F)(F)F)c2)cc1O	H9c2 protect 67.9
COc1cc(C(=O)Nc2ccc(NC(=O)c3ccco3)nc2)cc(OC)c1OC	H9c2 protect 52.3
Cc1ccc(NC(=O)CSc2nnc(/N=C/N(C)C)s2)cc1	none
COc1ccc(/C=N/NC(=O)CN(Cc2ccccc2)S(=O)(=O)c2ccc3c(c2)OCCO3)cc1	none
Cc1nn(-c2ccccc2)c(N2CCCC2)c1/C=N/NC(=O)c1ccccc1O	Calb FLC 90.6
O=c1c2cc(N3CCOCC3)ccc2[nH]c(=S)n1CCCN1CCCCCC1	Calb FLC inconclusive
O=c1cc(-c2ccccc2)cc(-c2ccccc2)n1O	H9c2 protect 63 (no result: Cl transport mod, PHOSPHO1 block)
O=C(COc1ccc(F)cc1Br)N1CCN(c2ncccn2)CC1	none
CC(C)NC(=O)N(C)C[C@H]1OCCCC[C@H](C)Oc2ccc(NS(=O)(=O)c3ccccc3)cc2C(=O)N([C@H](C)CO)C[C@H]1C	none (no result: Calb FLC, Efflux pump inh, Cl transport mod, PHOSPHO1 block)
CCCN(Cc1ccccc1)C(=S)NC(=O)c1ccccc1[N+](=O)[O-]	Cl transport mod 70
Cc1[nH]n(-c2nc(-c3ccc(Cl)cc3)cs2)c(=O)c1N=Nc1ccc(O)cc1	H9c2 protect 79.9
CN(C)c1ccc(NC(=O)c2ccc3nsnc3c2)cc1	PHOSPHO1 block 74.4 (no result: Cl transport mod)
CCC(=O)NC(c1cccs1)c1cc(Cl)c2cccnc2c1O (centres undefined)	Calb FLC 99.2
Cc1nn(-c2ccc(F)cc2)c2nc(N)c(C#N)c(-c3ccc(O)c(O)c3)c12	H9c2 protect 77 (no result: Cl transport mod)
Cc1ccc(OCCC(=O)OCC(=O)NCCc2ccc(Cl)cc2)cc1	none (no result: Cl transport mod, PHOSPHO1 block)
N#Cc1ccc(CSc2nnc(Nc3ccccc3)s2)cc1	none
NNc1nc2ccccc2nc1C(F)(F)F	none
Cc1nonc1NC(=O)CSc1cn[nH]n1	none (no result: Cl transport mod)
O=c1c2c(nc3c(-c4cccc(Br)c4)c[nH]n13)CCCC2	Cl transport mod 20.5, PHOSPHO1 block 61.9
N#CC(c1nc2ccccc2nc1N1CCCC1)S(=O)(=O)c1cccs1 (centres undefined)	H9c2 protect 58.9
O=C(NC(c1ccc(Cl)cc1)c1cc(Cl)c2cccnc2c1O)c1cccnc1 (centres undefined)	Calb FLC 83.7
CCN(CC(=O)N1CCOCC1)S(=O)(=O)c1ccccc1	none (no result: Cl transport mod)
COc1cc(C(=O)NNC(=O)/C=C/c2ccccc2)cc(OC)c1OC	none (no result: Calb FLC, Cl transport mod, PHOSPHO1 block)
C=CCc1cc(Cl)ccc1OCCOCCNC(C)(C)C	PHOSPHO1 block 63
CC(Oc1cccc(Br)c1)C(=O)NNC(=O)c1ccccn1 (centres undefined)	H9c2 protect 79 (no result: Calb FLC, Cl transport mod, PHOSPHO1 block)
